Values joined by “and” are separate entries in the source; they are usually repeats but may differ in a detail not shown here. Identical values can stand only once. Inconclusive results are not listed. The source holds several records for some structures; these can differ, active in one and inactive in another. Active and inactive are the calls of the source. Unless noted, calls follow the shape of the dose curve; as a rule, active = well fitted curve in the direction sought with a large enough effect in the repeat runs; inconclusive = weak or mixed curves; inactive = no such curve, though single readings can be large; an effect the other way counts as inactive or inconclusive.

This is an account of results in PubChem BioAssay (Tox21).

The target in experiment [1] is Luciferin 4-monooxygenase (Photinus pyralis) (UniProt P08659). The experiment is described as follows: qHTS assay to identify small molecule inhibitors of firefly luciferase (AID 1224835). Also: series mostly up to about 120 µM; nearly all actives have a fitted effect of over 25% in size. The essentials:
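Biochemical qHTS: compounds run as interplate titrations against purified firefly enzyme, with D-luciferin and ATP each at its KM concentration. Light output recorded by CCD imaging.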
Background: qHTS replaces the single test concentration by a dilution series.

The nature of experiment [2]: qHTS assay to identify small molecule agonists of the constitutive androstane receptor (CAR) signaling pathway - cell viability counter screen (AID 1224836). Also: series mostly up to about 92 µM; nearly all actives have a fitted effect of over 45% in size. The essentials:
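Counter screen multiplexed with the CAR reporter readout: HepG2 cells co-transfected with hCAR and the CYP2B6-2.2kb construct receive a 15-concentration compound series and 0.75 uM PK11195 (final), then CellTiter-Fluor fluorescence is read after 23 h.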

Experiment [3] in a line: qHTS assay to identify small molecule antagonists of the constitutive androstane receptor (CAR) signaling pathway - cell viability counter screen (AID 1224837). Also: series mostly up to about 92 µM; nearly all actives have a fitted effect of over 45% in size. The essentials: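 To flag cytotoxic false antagonists, HepG2 hCAR/CYP2B6-2.2kb cells were treated 23 hr with 15-concentration compound series and 50 nM CITCO at 37 C/5% CO2; CellTiter-Fluor fluorescence was the measured end point.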

For experiment [4], the target named is Nuclear receptor subfamily 1 group I member 3 (Homo sapiens) (UniProt Q14994). The experiment is described as follows: qHTS assay to identify small molecule antagonists of the constitutive androstane receptor (CAR) signaling pathway (AID 1224838).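 Also: HepG2 cells stably expressing hCAR with CYP2B6 luciferase reporter stimulated by CITCO; nearly all actives have a fitted effect of over 40% in size.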 The essentials:
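Human hepatoma HepG2 cells expressing hCAR and a CYP2B6 promoter (2.2 kb) luciferase construct; compound titration (15 points) with 50 nM CITCO final, 24 h at 37 C/5% CO2; luminescence via ONE-Glo after 30 min at room temperature.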

Experiment [5] shares this target. Briefly: qHTS assay to identify small molecule agonists of the constitutive androstane receptor (CAR) signaling pathway (AID 1224839). Also: nearly all actives have a fitted effect of over 15% in size. Also: potency is read from the fitted curve at half-maximal effect. As to activation: series mostly up to about 92 µM. The essentials: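 A 15-concentration quantitative screen uses HepG2 cells co-transfected stably with human CAR and CYP2B6-2.2kb reporter. Treatment lasts 24 h with 0.75 uM PK11195 final present; ONE-Glo luminescence is the signal.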

A short description of experiment [6]: qHTS assay to identify small molecule antagonists of the estrogen related receptor signaling pathway with the pleiotropic PPARgamma coactivator (PGC) from Tox21 10K library - cell viability counter screen (AID 1224840; active = well fitted cell-killing curve with a large enough effect in the repeat runs, not every such curve was filed as active; also: nearly all actives have a fitted effect of over 40% in size). The essentials: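 Seeded PGC/ERR cells (2,000/well, 6 h, 37 C/5% CO2) get compound by pin tool; 17.5 h incubation at 37 C; CellTiter-Fluor added, 30 min, fluorescence measured.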

Experiment [7] concerns the target Thyrotropin receptor (Homo sapiens) (UniProt P16473). The experiment is described as follows: qHTS assay to identify small molecule agonists of the thyroid stimulating hormone receptor (TSHR) signaling pathway (AID 1224843; calls by dose curve; also: nearly all actives have a fitted effect of over 45% in size). The essentials:
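HEK293/TSHR, 800 cells/well; cpd 30 min RT; add cAMP-d2 + anti-cAMP-cryptate, 1 h RT; fluorescence read on plate reader. 15-pt titration, n=3.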

Experiment [8] in a line: qHTS assay to identify small molecule agonists of the hypoxia (HIF-1) signaling pathway - cell viability counter screen (AID 1224844; calls by dose curve; also: nearly all actives have a fitted effect of over 50% in size; also: potency is read from the fitted curve at half-maximal effect). The essentials: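 HRE-bla ME-180; 0.5% dFBS; cpd 17 h, 37C, 5% CO2; CellTiter-Glo lum., 30 min RT, post-FRET read, same wells.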
Experiment [9] is described as follows: qHTS assay to identify small molecule agonists of H2AX (AID 1224845; active = well fitted activation curve with a large enough effect in the signal ratio in the repeat runs, not every such curve was filed as active; the % refers to the signal ratio). The essentials: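 Wild-type CHO-K1 cells, plated overnight, exposed 3hr at 37C to 15 concentrations (0.76% DMSO final). Lysed, then HTRF anti-pH2AX (S139) cryptate and anti-H2AX-d2 antibodies, 24 hr room temperature; 665/620 nm emission read.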
A short description of experiment [10]: qHTS assay to identify small molecule agonists of the hypoxia (HIF-1) signaling pathway (AID 1224846; active = well fitted activation curve with a large enough effect in the signal ratio in the repeat runs, not every such curve was filed as active; the % refers to the signal ratio; also: potency is read from the fitted curve at half-maximal effect). The essentials:
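Reporter induction in HRE-bla ME-180 cells is taken as agonism: cells sit 5 hrs after plating, receive compounds or DMSO only, incubate 17 hrs at 37C under 5% CO2, and are loaded with CCF4-AM for beta-lactamase FRET measurement.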

The nature of experiment [11]: qHTS assay to identify small molecule agonists of H2AX - cell viability counter screen (AID 1224847; calls by dose curve; also: top concentration of the series differs between compounds; nearly all actives have a fitted effect of over 30% in size). The essentials: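 We seed wild-type CHO-K1 cells overnight, treat them for 3 hr at 37C with compounds in 15-concentration series, and quantify remaining viability by CellTiter-Glo luminescence.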
Experiment [12] in a line: qHTS RealTime-Glo MT Cell Viability Assay in HepG2 cells - 24 hour (AID 1224867). Also: nearly all actives have a fitted effect of over 50% in size. The essentials:
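qHTS, HepG2, 600 cells/well, RealTime-Glo (NanoLuc + prosubstrate) added with cells; 5 h preincubation; DMSO compound addition; 37 C; luminescence at 0/8/16/24/32/40 h.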

Experiment [13] can be described thus: qHTS RealTime-Glo MT Cell Viability Assay in HEK293 cells - 32 hour (AID 1224868). Also: nearly all actives have a fitted effect of over 50% in size. Also: potency is read from the fitted curve at half-maximal effect. The essentials: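 Assay medium contained NanoLuc luciferase plus cell-permeant prosubstrate, added with HEK293 cells at 600 cells/well. After 5 h at 37 C/5% CO2 compounds were added; plates stayed at 37 C for 40 h with serial luminescence reads.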
The nature of experiment [14]: qHTS RealTime-Glo MT Cell Viability Assay in HepG2 cells - 40 hour (AID 1224870). Also: nearly all actives have a fitted effect of over 50% in size. The essentials: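 HepG2 cells (600/well) mixed with RealTime-Glo MT reagent, settled 5 h at 37 C/5% CO2 before compound addition. Nonlytic NanoLuc luminescence from viable-cell prosubstrate reduction read repeatedly during 40 h treatment at 37 C.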
The nature of experiment [15]: A CellTox Green Cytotoxicity Assay to monitor cytotoxicity in HEK293 cells - 0 hour (AID 1224869). Also: nearly all actives have a fitted effect of over 50% in size. The essentials: (§1)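 Tox21 screen in HEK293: membrane-impermeant cyanine dye fluoresces on binding dead-cell DNA; compound pinned 5 h post-seeding, plates held at 37 C, signal read repeatedly through 40 h.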
The nature of experiment [16]: A CellTox Green Cytotoxicity Assay to monitor cytotoxicity in HEK293 cells - 40 hour (AID 1224871). Also: nearly all actives have a fitted effect of over 45% in size. The essentials:
as §1

Sequence of Luciferin 4-monooxygenase (Photinus pyralis) (P08659 whole entry, looked up): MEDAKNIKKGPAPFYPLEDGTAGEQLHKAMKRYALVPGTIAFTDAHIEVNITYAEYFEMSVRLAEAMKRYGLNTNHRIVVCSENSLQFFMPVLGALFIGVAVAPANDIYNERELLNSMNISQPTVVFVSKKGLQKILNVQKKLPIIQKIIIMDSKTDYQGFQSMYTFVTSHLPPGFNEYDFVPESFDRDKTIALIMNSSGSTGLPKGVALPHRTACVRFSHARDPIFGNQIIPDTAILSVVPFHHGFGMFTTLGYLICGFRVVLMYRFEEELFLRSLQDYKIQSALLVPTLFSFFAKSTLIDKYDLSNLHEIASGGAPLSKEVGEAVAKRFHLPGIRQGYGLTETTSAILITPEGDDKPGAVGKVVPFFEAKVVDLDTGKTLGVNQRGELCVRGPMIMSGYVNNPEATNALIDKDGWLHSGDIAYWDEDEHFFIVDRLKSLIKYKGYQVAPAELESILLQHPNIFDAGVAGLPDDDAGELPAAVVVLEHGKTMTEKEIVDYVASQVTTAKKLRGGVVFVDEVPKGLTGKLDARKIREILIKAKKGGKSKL
Sequence of Nuclear receptor subfamily 1 group I member 3 (Homo sapiens) (Q14994 whole entry, looked up): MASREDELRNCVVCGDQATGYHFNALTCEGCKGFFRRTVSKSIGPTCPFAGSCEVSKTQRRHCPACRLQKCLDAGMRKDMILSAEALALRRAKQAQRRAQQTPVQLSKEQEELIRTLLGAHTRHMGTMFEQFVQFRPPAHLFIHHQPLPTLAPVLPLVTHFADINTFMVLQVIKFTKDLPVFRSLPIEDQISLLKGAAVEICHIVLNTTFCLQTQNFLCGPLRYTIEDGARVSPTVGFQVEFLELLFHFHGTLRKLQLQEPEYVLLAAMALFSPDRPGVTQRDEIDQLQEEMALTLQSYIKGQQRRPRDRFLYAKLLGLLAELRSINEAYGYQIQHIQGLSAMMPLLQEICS
Sequence of Thyrotropin receptor (Homo sapiens) (P16473 whole entry, looked up): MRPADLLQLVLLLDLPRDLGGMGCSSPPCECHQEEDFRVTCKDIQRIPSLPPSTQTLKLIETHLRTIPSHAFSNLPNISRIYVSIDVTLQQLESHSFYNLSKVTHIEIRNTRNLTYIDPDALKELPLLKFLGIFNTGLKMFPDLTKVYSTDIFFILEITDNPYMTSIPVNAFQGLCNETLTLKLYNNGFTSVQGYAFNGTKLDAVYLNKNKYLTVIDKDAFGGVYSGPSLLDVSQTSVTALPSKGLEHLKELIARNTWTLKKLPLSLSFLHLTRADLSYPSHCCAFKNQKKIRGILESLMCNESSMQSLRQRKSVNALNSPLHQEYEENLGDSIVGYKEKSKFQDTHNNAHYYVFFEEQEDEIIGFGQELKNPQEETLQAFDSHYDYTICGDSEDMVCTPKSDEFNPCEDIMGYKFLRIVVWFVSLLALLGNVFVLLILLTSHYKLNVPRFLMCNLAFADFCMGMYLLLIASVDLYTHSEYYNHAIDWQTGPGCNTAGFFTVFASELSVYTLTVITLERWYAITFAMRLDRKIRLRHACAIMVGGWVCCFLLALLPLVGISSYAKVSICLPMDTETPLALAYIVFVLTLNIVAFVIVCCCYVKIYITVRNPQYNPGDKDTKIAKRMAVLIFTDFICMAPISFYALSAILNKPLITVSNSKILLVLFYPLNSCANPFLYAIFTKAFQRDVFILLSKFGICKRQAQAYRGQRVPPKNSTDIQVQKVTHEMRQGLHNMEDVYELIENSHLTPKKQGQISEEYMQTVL

In the case of `OCCO`, the Potency result in experiment [1], in [2], in [3], in [4], in experiment [5] and in experiment [6] was “inactive” throughout. Further, the Potency result in experiment [7], in [8], in [10], in [11], in [12] and in experiment [13] was “inactive” in each case. Further, the Potency result in experiment [14] was “inactive”. For the same compound, in [9], the outcome was inactive.

Consider `C=CC(C)(CCC=C(C)C)OC(C)=O` (centres undefined), for which the Potency result in experiment [1], in [2], in experiment [3], in experiment [4], in [5] and in experiment [6] was “inactive” throughout. Moreover, the Potency result in [7], in experiment [8], in experiment [10], in experiment [12], in experiment [13] and in [15] was “inactive” each time. Further, the Potency entry in [14] and in [16] was “inactive” each time. In addition, in [9], the outcome was inactive.

Consider `Cc1c(C(N)=O)cc([N+](=O)[O-])cc1[N+](=O)[O-]`, for which the Potency entry in experiment [1], in [2], in experiment [3], in experiment [4], in [5] and in experiment [6] was “inactive” in each case. Moreover, the Potency result in [7], in experiment [8], in experiment [10], in experiment [11], in [12] and in [13] was “inactive” in each case. The Potency entry in experiment [15] and in experiment [16] was “inactive” in each case. Also, the compound was classed as inactive in experiment [9].

In the case of `Cc1cccc([N+](=O)[O-])c1C`, the Potency result in experiment [1], in experiment [2], in [3], in experiment [4], in experiment [5] and in experiment [6] was “inactive” each time. For the same compound, the Potency entry in experiment [8], in experiment [10], in experiment [12], in experiment [13], in experiment [15] and in [14] was “inactive” each time. In addition, the Potency entry in experiment [16] is “inactive”.

Consider `CC(=O)CC/C=C(\C)CCC=C(C)C`, for which the Potency result in experiment [1], in [2], in experiment [3], in experiment [4], in experiment [5] and in experiment [6] was “inactive” each time. In addition, the Potency result in experiment [7], in [8], in experiment [10], in [12], in [13] and in experiment [15] was “inactive” throughout. The Potency entry in [14] and in experiment [16] was “inactive” each time.

For the compound `Brc1cc(Oc2cc(Br)c(Br)c(Br)c2Br)c(Br)c(Br)c1Br`, the Potency entry in experiment [1], in [2], in [3], in experiment [4], in [5] and in [6] was “inactive” in each case. The Potency result in experiment [7], in [10], in experiment [11], in experiment [12], in experiment [13] and in experiment [14] was “inactive” in each case. In experiment [8], the Potency is 49.2 µM (active) and inactive.

As for `c1ccc2c(c1)c1cccc3ccc4cccc2c4c31`, the Potency result in experiment [1], in [2], in experiment [3], in experiment [4], in [6] and in [7] was “inactive” in each case. Further, the Potency result in experiment [8], in experiment [11], in experiment [12], in experiment [15], in [14] and in [16] was “inactive” each time. The Potency in experiment [5] is 13.6 µM (active) and 27.3 µM (active); in experiment [10] it was 43.4 µM (active) and inactive; in [13] it was “inactive and 17.4 µM (active)”.
